# The panel holds about 83,000 compounds, 20% with a hit somewhere; the sample as a whole holds those more often.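 Plates (96-well) were seeded with cells, treated with compound at one concentration, and incubated for 48 hours before percent growth was determined.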 Values without a mark were called inactive. Calls of active or inactive are those of the source. Rule for the calls: active = growth percent below 10; inactive = the rest. Where a SMILES comes first, the peptide text is derived from it. Bridges are numbered along the chain shown (N, C = ends). [ ]: non-standard residue; d: D form. The star is where a group is joined. ξ: configuration not given here. ξNMePhe(4-NMe2) = CNC(Cc1ccc(N(C)C)cc1)C(=O)O; Picolinoyl(3-OH) = O=C(c1ncccc1O)*; ξPip(4-oxo) = O=C1CCNC(C(=O)O)C1; Phg = N[CH](C(=O)O)c1ccccc1; Abu = CC[CH](N)C(=O)O
# What was measured:
# Test in all cases: NCI-60 one-dose screen, 48 h (100 = growth as untreated, 0 = no growth, -100 = all killed)
# Details in all cases: 10 µM
# NCI-H23 lung = tested on: NCI-H23 lung
# NCI-H226 lung = tested on: NCI-H226 lung
# NCI-H322M lung = tested on: NCI-H322M lung
# HOP-62 NSCLC = tested on: HOP-62 NSCLC
# NCI-H460 lung = tested on: NCI-H460 lung
# HOP-92 NSCLC = tested on: HOP-92 NSCLC
# NCI-H522 lung = tested on: NCI-H522 lung
# A549/ATCC NSCLC = tested on: A549/ATCC NSCLC
# 786-0 renal = tested on: 786-0 renal
# COLO 205 colon = tested on: COLO 205 colon
Compound,growth (NCI-H23 lung),growth (NCI-H226 lung),growth (NCI-H322M lung),growth (HOP-62 NSCLC),growth (NCI-H460 lung),growth (HOP-92 NSCLC),growth (NCI-H522 lung),growth (A549/ATCC NSCLC),growth (786-0 renal),growth (COLO 205 colon)
CC(=O)N(C)c1ccc([N+](=O)[O-])cc1,101%,105%,114%,111%,117%,94.5%,106%,106%,105%,114%
COc1ccccc1C1OC2=Nc3cc(C)c(C)cc3NC2C1=O (stereo not drawn),79%,21.7%,80.3%,47.9%,14.1%,67.7%,91%,67.6%,14%,79.1%
Oc1ccccc1-c1nnco1,94.9%,93.1%,89.9%,81.5%,104%,97%,91%,98.9%,90.6%,103%
CC(=O)Nc1c(C)cc(C)cc1C,101%,101%,103%,109%,105%,69%,94%,102%,–,110%
CC(=O)OCC1CCCO1 (stereo not drawn),106%,100%,98.7%,95.1%,91.5%,97.4%,91%,–,93.5%,102%
CC1Cc2ccccc2O1 (stereo not drawn),98.6%,107%,131%,108%,109%,109%,114%,103%,109%,110%
Cc1cc(NC(=O)CSCC(=O)O)no1,102%,110%,96.7%,96.3%,110%,107%,101%,97.2%,103%,110%
Cc1cc2nc(CC(=O)c3ccccc3)c(=O)[nH]c2cc1C,84%,87%,98.7%,96.2%,97.9%,88.5%,81.2%,105%,98.3%,114%
CCCC(=O)Nc1ccc2c(c1)CN1C(=O)c3ccccc3C1=N2,106%,100%,99.1%,104%,103%,95.3%,106%,–,99.2%,109%
NC(=S)NN=C1CCCC1,83.2%,95.6%,91.7%,95%,104%,82.1%,99.8%,81.1%,106%,101%
CN(C)c1ccc(S(=O)(=O)O)cc1,103%,96.6%,116%,91.1%,109%,85.8%,101%,105%,110%,102%
CCOC(=O)c1cc(/C=C/c2ccc(Cl)cc2Cl)on1,47.4%,14.9%,81.6%,81%,3.82% (active),100%,54.5%,91.6%,-68.6% (active),57.4%
CC1(c2ccccc2)NC(=O)NC1=O (stereo not drawn),116%,98.3%,97.2%,111%,118%,100%,99.4%,96.5%,–,130%
COC1=CC(=O)c2nc(Cl)ccc2C1=O,-15.2% (active),26.6%,106%,89.4%,115%,-18.4% (active),-51.2% (active),98.3%,72.4%,102%
COc1ccc2c(NCCCCCCCCNc3c4ccccc4nc4cc(OC)ccc34)c3ccccc3nc2c1,-92.2% (active),-65.3% (active),-74.3% (active),-99.2% (active),-100% (active),-100% (active),-74.1% (active),-64.7% (active),-100% (active),-100% (active)
CC(C)C(C#N)(C(C)C)C(C)C,104%,104%,107%,101%,102%,95.5%,92%,97.1%,113%,109%
CS(=O)CC1=NC(=N)N=C1CS(C)=O (stereo not drawn),100%,102%,101%,100%,106%,103%,99.9%,97.5%,102%,117%
COC(=O)/C=C\C(=O)OC,106%,114%,125%,113%,111%,95.4%,89.2%,100%,103%,118%
C1CNC(C2=NCCN2)=N1,106%,103%,90.9%,99.4%,101%,93.6%,101%,–,103%,114%
CC1(O)OC(COc2ccc(Cl)cc2)COC1O (stereo not drawn),102%,102%,104%,106%,106%,105%,104%,106%,105%,126%
CC(C)CCCC(=O)O,106%,101%,93.4%,102%,102%,73.9%,103%,105%,116%,112%
CCC1NC(=O)C(NC(=O)c2ncccc2O)C(C)OC(=O)C(c2ccccc2)NC(=O)C2CC(=O)CCN2C(=O)C(Cc2ccc(N(C)C)cc2)N(C)C(=O)C2CCCN2C1=O (stereo not drawn) (tested in a mixture with another compound) ({Picolinoyl(3-OH)}-T[Abu]P[ξNMePhe(4-NMe2)][ξPip(4-oxo)][Phg]; ester 1-C; configuration not given here),19.7%,56.7%,87.2%,87.7%,26.2%,53.8%,66%,28.1%,67.4%,27%
COc1nc(N)nc2c1ncn2C1OC(CO)CC1O (stereo not drawn),103%,103%,96.8%,100%,115%,95.3%,106%,111%,95.4%,104%
CCOC(=O)CCCS(C)(=O)=O,98.6%,109%,120%,102%,110%,87%,109%,109%,110%,110%
CCCCCCCCCCCCCCCCC1CC(=O)OC1=O (stereo not drawn),107%,103%,114%,95.2%,118%,125%,98.6%,98.5%,–,111%
O=C(OCC(O)C1OC(c2ccccc2)OC(COC(=O)c2ccccc2)C1O)c1ccccc1 (stereo not drawn),111%,99.6%,109%,99%,104%,89.8%,–,94.8%,111%,99.9%
COc1ccc(/C(C#N)=C2C=C/C(=N/O)c3ccccc3\2)cc1,27.7%,36%,48.5%,35.3%,3.48% (active),13.3%,–,11.8%,16.8%,-73% (active)
c1cc[n+](C2c3ccccc3C([n+]3ccccc3)c3ccccc32)cc1 (stereo not drawn),65.2%,49.6%,84.8%,37.8%,98.8%,20.6%,–,78.5%,50%,30.8%
NC(=S)CN1CCOCC1,106%,114%,91.6%,118%,105%,91.9%,97.9%,–,–,118%
CCOC(=O)/C(C#N)=C/c1cccc(C)c1,99.5%,109%,95%,101%,103%,83.8%,–,95.5%,98.3%,119%

# Reference: PubChem BioAssay (NCI)
